Activity calls are given as the source filed them. Rule for the calls: active = hit-call score of the fitted dose curve at least 0.9, where 1 is the maximum; inactive = score below 0.9.

The experiment is described as follows: APR_HepG2_MitoticArrest_72hr: Apredica 72-hour HepG2 Assay for Mitotic Arrest (AID 2282918). The conditions noted are these: high-content imaging, actives raise or lower the signal. The protocol:
APR_HepG2_72hr is a cell-based, multiplexed-readout assay that uses HepG2, a human liver cell line, with measurements taken at 72 hours after chemical dosing in a 384-well plate.APR_HepG2_MitoticArrest_72hr is one of 10 assay component(s) measured or calculated from the APR_HepG2_72hr assay. It is designed to make measurements of cell phenotype, a form of morphology reporter, as detected with fluorescence intensity signals by HCS Fluorescent Imaging technology.Data from the assay component APR_HepG2_MitoticArrest_72hr was analyzed into 1 assay endpoint. This assay endpoint, APR_HepG2_MitoticArrest_72hr, was analyzed with bidirectional fitting relative to DMSO as the negative control and baseline of activity. Using a type of morphology reporter, measures of protein for gain or loss-of-signal activity can be used to understand the signaling at the pathway-level as they relate to the gene . Furthermore, this assay endpoint can be referred to as a primary readout, because this assay has produced multiple assay endpoints where this one serves a signaling function. To generalize the intended target to other relatable targets, this assay endpoint is annotated to the cell cycle intended target family, where the subfamily is arrest.
Cells were treated with dimethyl sulfoxide (DMSO) as a solvent control at a final concentration of 0.5% v/v or with compounds in DMSO with a resulting final DMSO concentration of 0.5% v/v. Compound treatment was done at concentrations of 0.39, 0.78, 1.56, 3.12, 6.24, 12.5, 25, 50, 100, and 200 uM in duplicate on each plate. Cells were treated with compounds for 1, 24, or 72 hr. Carbonyl […] m-chloro-phenylhydrazone (CCCP) and taxol were used as positive controls for mitochondrial function and cytoskeletal stability, respectively; DMSO served as the negative control for this experiment. Cells were fixed by the direct addition of 50 uL formaldehyde in Hank's Balanced Salt Solution (HBSS) to a final concentration of 3.7%. After incubation in the fixation medium for 30 min at room temperature (293-298 K), cells were rinsed twice with HBSS and treated with cell permeabilization buffer (16 uL of 0.5% Triton X-100) for 10 min at room temperature (293-298 K) before labeling. For mitochondrial membrane potential and mitochondrial measurements, pre-fixed cells were incubated with 50 uL of MitoTracker Red CMXRos (Invitrogen) at a concentration of 250 nM for 30 min before fixation. In the remaining cases, post-fixed cells were labeled by incubation with a multiplexed mixture of primary antibodies in HBSS for 60 min at room temperature (293-298 K) to detect immunoreactivity of c-Jun (1:500), phospho-histone H3 (1:100), phospho-histone H2A.x (1:200), p53 (1:400), alpha-tubulin (1:200) and Hoechst 33342 (2 ug/mL). Cells were labeled for multiplexed imaging on two separate plates: a) Hoechst 33342, MitoTracker Red, phospho-histone H3, and alpha-tubulin, and b) Hoechst 33342, phospho-histone H2A.x, and c-Jun. A final rinse with HBSS (50 uL) was performed before analysis. The primary and secondary antibodies for the proteins were phospho-histone H3 (rabbit anti-phospho-histone H3 and FITC-donkey anti-rabbit IgG), phospho-histone H2A.x (mouse anti-phospho-histone H2A.x and FITC-donkey anti-mouse IgG), c-Jun (rabbit anti-phospho-c-Jun and Cy3-donkey anti-rabbit IgG), p53 (sheep anti-p53 and Cy5-donkey anti-sheep IgG), alpha-tubulin (mouse anti-alpha-tubulin and Cy5-donkey anti-mouse IgG). These antibodies are available as the CellCiphr HepG2 assay kit (Millipore).Digital images of each well were captured using a Cellomics ArrayScan VTI (Thermo Scientific Cellomics) (0.8 NA objective, 0.63x optical coupler, and XF-93 filter set) at 20x magnification. The images were acquired using the autofocus feature of the ArrayScan instrument, which entails the following steps. First, the camera focuses on channel 1 (Hoechst 33342), where nuclei are identified. Second, a Z offset of 1 um is used for capturing mitochondria (MitoTracker Red). […]
The term AC50 denotes the midpoint of the concentration-response curve, whichever way the signal moves. Regarding `CCN(CC)C(=S)SSC(=S)N(CC)CC`, the AC50 is 23.5 µM (active).

Regarding `Cc1ncc([C@@H](CCCCCCc2ccc3c(n2)NCCC3)CC(=O)O)cn1`, the AC50 was 0.0971 µM (active).

`Nc1ccn([C@@H]2O[C@H](CO)[C@@H](O)[C@@H]2O)c(=O)n1`: the AC50 is 0.177 µM (active).

In the case of `O=C(O)[C@H](O)[C@@H](O)C(=O)O`, the result was inactive.

Turning to `OCCOCCOCCO`, the outcome was inactive.

With `CCc1ccc(O)c(C(C)(C)C)c1`, the AC50 was 81.3 µM (active).

`CCCc1ccccc1`: the compound was called inactive.

Regarding `CC[C@H](C)C(=O)O[C@H]1C[C@H](O)C=C2C=C[C@H](C)[C@H](CC[C@@H](O)C[C@@H](O)CC(=O)O)[C@H]21`, the result was inactive.

As to `OC[C@H]1O[C@@](CO)(O[C@H]2O[C@H](CO)[C@@H](O)[C@H](O)[C@H]2O)[C@@H](O)[C@@H]1O`, the compound was classed as inactive.

As to `CC(=O)c1ccccc1`, the compound was classed as inactive.

For `CC(C)CCCCCCOC(=O)C1CCCCC1C(=O)OCCCCCCC(C)C` (stereo not given), the call was inactive.

As for `CC(C)CC(C)O` (stereo not given), the result was inactive.

`O=C(NO)C1(NS(=O)(=O)c2ccc(Oc3ccc(F)cc3)cc2)CCOCC1`: the compound was classed as inactive.

On to `OC(Cn1cncn1)(Cn1cncn1)c1ccc(F)cc1F`, for which the call was inactive.

Turning to `CCCCCOC(C)=O`, the result was inactive.

As for `O=C(O)c1cccc(C[C@@H]2COc3ccc(OCc4nc5cc(F)ccc5s4)cc3[C@@H]2O)c1`, the AC50 was 102 µM (active).

Consider `CCc1cccc(CC)c1N`, for which the compound was classed as inactive.

Consider `CNC(C)=O`, for which the call was inactive.

`COc1cc(C(C)C)c2c(c1)S(=O)(=O)N(COc1cc(=O)n3cccc(OCCN4CCCCC4)c3n1)C2=O`: the compound was called inactive.

With `CCn1nc(C)c2c1C(=O)NCC(c1ccc(O)cc1)=N2`, the compound was classed as inactive.

As to `CCCC(CCC)C(=O)O`, the result was inactive.

Consider `COc1cc2c(c(OC)c1OC)-c1ccc(OC)c(=O)cc1[C@@H](NC(C)=O)CC2`, for which the AC50 was 0.0391 µM (active).

In the case of `O=C1CN(N=Cc2ccc([N+](=O)[O-])o2)C(=O)N1`, the AC50 was 58.3 µM (active).

Turning to `CCCCN1C(=O)[C@@H]([C@H](O)C2CCCCC2)NC(=O)C12CCN(Cc1ccc(Oc3ccc(C(=O)O)cc3)cc1)CC2`, the AC50 is 54.3 µM (active).

As for `CCOc1ccc2[nH]cc(C(=O)NCc3ccccc3)c(=O)c2n1`, the AC50 was 109 µM (active).

Regarding `O=c1[nH]cnc2c1ncn2[C@H]1CC[C@@H](CO)O1`, the compound was classed as inactive.

With `C[C@]12C=CC(=O)C=C1CC[C@H]1[C@@H]3C[C@@H](O)[C@](O)(C(=O)CO)[C@@]3(C)C[C@H](O)[C@@]12F`, the call was inactive.

Consider `NC(=O)NN=Cc1ccc([N+](=O)[O-])o1`, for which the AC50 was 68.7 µM (active).

As to `CCCCCCCC1CCC(=O)O1` (stereo not given), the compound was called inactive.

With `CCCCCCCCCCCCCCO`, the AC50 is 90.9 µM (active).

As to `OCc1ccccc1`, the compound was classed as inactive.

As for `CCCCCCCCCCCCCCCCOS(=O)(=O)O`, the compound was called inactive.

Consider `CCCCC(CC)C(=O)OCCOCCOCCOC(=O)C(CC)CCCC` (stereo not given), for which the AC50 was 91.2 µM (active).

Regarding `OCC(CO)(CO)CO`, the outcome was inactive.

For `c1ccc2ncccc2c1`, the call was inactive.

With `CC(C)C(=O)Nc1ccc([N+](=O)[O-])c(C(F)(F)F)c1`, the AC50 was 61 µM (active).

As for `c1ccc(C(O[C@@H]2CCCN(CCc3ccc4c(c3)OCO4)C2)c2ccccc2)cc1`, the AC50 was 57.8 µM (active).

Consider `c1ccc2c(c1)-c1cccc3c1c-2cc1ccccc13`, for which the compound was classed as inactive.

Take `CCCOc1ccc(S(=O)(=O)N2CCN(CC)CC2)cc1-c1nc2c(CC)n(Cc3ccccn3)nc2c(=O)[nH]1`: the AC50 was 90.2 µM (active).

Regarding `O=S(=O)(O)c1ccc(N=Nc2c(O)ccc3cc(S(=O)(=O)O)ccc23)cc1`, the call was inactive.

The values are drawn from PubChem BioAssay (EPA / NIEHS).
